Experimental data: PubChem BioAssay AID1672 (Johns Hopkins Ion Channel Center, 2009)
About 2,600 (0.84%) of roughly 310,000 compounds were called active.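 How the source made its calls: active means fluorescence ratio B-score at or below minus 3 SD of library scores, with starting-brightness B-score within 2 SD (cut at about -4.2 in these data); inactive means the rest.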 For the sample, actives were picked, then their nearest neighbours and some compounds at random.

These compounds were tested against Inward rectifier potassium channel 2 (Mus musculus) (UniProt P35561) (assay: inhibitors of mouse Kir2.1 inward-rectifier potassium channel (AID 1672;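 further: channel flux triggered by added potassium and thallium sulfate stimulus; B-score of peak minus minimum fluorescence over baseline after thallium stimulus; more negative B-score means stronger Kir2.1 block with less thallium influx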)). Conditions: HEK293-Kir2.1, FluxOR thallium flux fluorescence; at 10 µM; hits give low values.
Inward rectifier potassium channel 2 (Mus musculus), sequence (P35561 whole entry, looked up): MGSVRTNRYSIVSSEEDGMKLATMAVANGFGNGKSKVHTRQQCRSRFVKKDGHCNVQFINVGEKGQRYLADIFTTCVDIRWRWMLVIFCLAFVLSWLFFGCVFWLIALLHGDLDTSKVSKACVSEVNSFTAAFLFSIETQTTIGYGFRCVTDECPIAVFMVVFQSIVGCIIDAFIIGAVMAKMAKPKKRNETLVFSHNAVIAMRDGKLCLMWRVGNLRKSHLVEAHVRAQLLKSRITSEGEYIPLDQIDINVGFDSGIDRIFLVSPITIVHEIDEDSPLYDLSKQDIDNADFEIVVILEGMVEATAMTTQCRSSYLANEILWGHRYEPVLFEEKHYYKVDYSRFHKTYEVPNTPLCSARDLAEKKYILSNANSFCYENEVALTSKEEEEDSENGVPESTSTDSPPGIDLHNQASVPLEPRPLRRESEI
`c1ccc(C2NCc3ccccc3-n3cccc32)cc1` (stereo unspecified) was tested, and the B-score was -6.08 (active).
In the case of `CC[C@H]1CC2CN3CCc4c([nH]c5ccccc45)C(C(=O)OC)(C2)C13` (stereo partly specified), the B-score is reported as -2.28 (inactive).
In the case of `COC(=O)C1=C(c2cc3ccccc3s2)C[C@@H]2CC[C@H]1N2C(=O)NCc1cccc2ccccc12`, the B-score is reported as 2.94 (inactive).
For `Fc1ccc(N2CCN(Cc3ccc4c(c3)OCO4)CC2)cc1`, the B-score was -6.26 (active).
With `Cc1nc2ccccn2c1P(=S)(N1CCCCC1)N1CCCCC1` the B-score was -5.35 (active).
For `NCCc1c[nH]c2ccc(O)cc12`, the B-score was -0.71 (inactive).
`c1ccc(CCN2CCC3(CC2)OCCO3)cc1` was tested, and the B-score was 1.88 (inactive).
In the case of `COC(=O)C1=C(c2cc3ccccc3s2)C[C@@H]2CC[C@H]1N2C(=O)NCCO`, the B-score is reported as -0.7 (inactive).
For `COC(=O)C1=C(c2cc3ccccc3o2)C[C@@H]2CC[C@H]1N2C(=O)NC1CCCCC1`, the B-score was -0.65 (inactive).
For `O=C1N=c2ccccc2=C/C1=C\c1c(O)[nH]c(=S)[nH]c1=O`, the B-score was 0.39 (inactive).
With `Cc1ccc(C2CN(C)CC2C(=O)c2ccc(F)cc2)cc1` (stereo unspecified) the B-score was -2.69 (inactive).
For `COc1ccc(C(=O)CC2C(=O)N(C)C(=O)N(C)C2=O)cc1`, the B-score was 0.17 (inactive).
In the case of `COc1ccc2c(c1O)-c1cccc3c1[C@@H](C2)N(C)CC3`, the B-score is reported as -0.89 (inactive).
With `COc1cccc(N2C(=O)NC(=O)/C(=C\c3cn(C)c4ccccc34)C2=O)c1` the B-score was 0.09 (inactive).
In the case of `CCCCCCCCCCCCn1ccc(=N)cc1`, the B-score is reported as -13 (active).
`C=CC12CN(C)[C@@H]3C4CO[C@H](C[C@H]41)[C@]1(C(=O)Nc4ccccc41)[C@@H]32` (stereo partly specified) was tested, and the B-score was -0.31 (inactive).
`CCCCCn1c(=O)c(C(=O)NCc2ccccc2)c(O)c2ccccc21` was tested, and the B-score was 1.46 (inactive).
With `CCCCn1c(=O)c(C(=O)Nc2ccccc2Cl)c(O)c2ccccc21` the B-score was -1.32 (inactive).
In the case of `COc1ccc(C2NCc3ccc4c(c3-n3cccc32)OCO4)cc1OC` (stereo unspecified), the B-score is reported as -0.31 (inactive).
In the case of `O=c1c2ccccc2nc(/C=C/c2ccco2)n1-c1ccccc1O`, the B-score is reported as -0.02 (inactive).
With `COC(=O)N(c1ccc(OC)cc1)P1(=S)OCCC(C)O1` (stereo unspecified) the B-score was -0.02 (inactive).
In the case of `CCN(CC)C(=O)c1ccc(NC(=O)c2sccc2-c2ccccc2)cc1`, the B-score is reported as 0.02 (inactive).
With `COc1ccc2c(c1)[C@]13CCCCC1C(C2)N(C)CC3` (stereo partly specified) the B-score was -0.18 (inactive).
For `Cc1ccc(S(=O)(=O)N(C)c2ccc(C(=O)NCC3(N(C)C)CCCCC3)cc2)cc1`, the B-score was 0.21 (inactive).
`COc1ccc(Br)cc1CNCCc1cccc(Cl)c1` was tested, and the B-score was -10.4 (active).
For `C/C(=N/O)c1ccc2ccc3ccccc3c2c1`, the B-score was -0.33 (inactive).
